These results are taken from ChEMBL document CHEMBL3988442, “University of Dundee, Small-Polar-MMV Screening Library” (2021).

The structures appear in SMILES notation.

For the first test, the target named is T1, Aspartate--tRNA(Asp/Asn) ligase (Mycobacterium tuberculosis (strain ATCC 25618 / H37Rv)) (UniProt P9WFW3). Further: in the data most compounds retested in dose-response had high values.
T1 sequence (whole entry): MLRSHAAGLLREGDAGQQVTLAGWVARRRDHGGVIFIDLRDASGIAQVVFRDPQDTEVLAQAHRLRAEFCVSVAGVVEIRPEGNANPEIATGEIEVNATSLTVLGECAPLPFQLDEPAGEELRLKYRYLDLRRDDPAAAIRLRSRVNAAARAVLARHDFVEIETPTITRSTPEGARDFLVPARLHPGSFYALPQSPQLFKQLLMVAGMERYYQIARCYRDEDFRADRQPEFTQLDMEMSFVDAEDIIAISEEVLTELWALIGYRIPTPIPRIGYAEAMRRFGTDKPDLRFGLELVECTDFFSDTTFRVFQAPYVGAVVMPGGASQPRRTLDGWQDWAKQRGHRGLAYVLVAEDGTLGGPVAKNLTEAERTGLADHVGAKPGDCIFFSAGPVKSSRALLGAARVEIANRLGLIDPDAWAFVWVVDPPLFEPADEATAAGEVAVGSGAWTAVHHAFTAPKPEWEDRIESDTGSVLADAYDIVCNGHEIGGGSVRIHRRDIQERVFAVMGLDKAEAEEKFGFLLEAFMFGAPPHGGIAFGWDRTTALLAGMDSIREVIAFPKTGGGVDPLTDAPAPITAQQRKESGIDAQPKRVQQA
Briefly: Assay for Asp RNA synthetase-1 from Mycobacterium tuberculosis. Type of test: functional. Set-up: scale not given: direction of the effect not stated beside the values. The following applies: 30 µM.
Regarding `O=C(CNCCn1cccn1)NCC1(c2ccccc2)CC1`, the Percent Effect worked out at 1.09%.
On the same count and under the same terms, with `O=C(C[C@@H]1COC[C@H]2CN(Cc3ccncc3)C[C@@H]12)N1CCOCC1` the figure was -4.65%.
The same measure, in the same setting: the figure for `CCOC(=O)CN1CCC(C(=O)c2cc(F)ccc2F)CC1` is -0.233%; for `Cc1nc(C2CCCN2CCCS(=O)(=O)N(C)C)no1` (centres undefined) it is -1.34%; for `Cc1cc(CN2CCC(CNC(=O)c3nccc4ccccc34)C2)[nH]n1` (centres undefined) it is 8.37%.
As for `CCc1ccc(CN2C[C@@H]3OCCN(c4ccnc(N(C)C)n4)[C@@H]3C2)o1`, the Percent Effect was -6.22%.
Same read-out and setting: the figure for `N#Cc1cccnc1NCCNC(=O)N1CCCC(C(F)(F)F)C1` (centres undefined) is -0.524%.
For `CSCC(=O)N1CCCN(c2ccccc2C)CC1`, the Percent Effect was found to be 0.55%.
For `Cc1ccc(-c2ncc(C(=O)NCCNC(=O)C(C)C)s2)c(C)c1`, the Percent Effect stood at 2.19%.
The same measure, in the same setting: the figure for `CC(Cn1cccn1)NC(=O)Nc1nnc(C2CC2)s1` (centres undefined) is -7.13%.
Consider `OC(COCc1ccccc1F)CN1CCc2c(ncn2C2CC2)C1` (centres undefined), for which the Percent Effect is -6.48%.
For `NC(=O)C1(c2cnccn2)CCCN1Cc1cc2ccccc2o1` (centres undefined), the Percent Effect came to 3.17%.
The same measure, in the same setting: with `O=C(c1ccsc1)N1CCOC2(CCN(Cc3cccnc3)CC2)C1` the figure was 0.932%; with `Cc1ccc(C)n1-c1ccc(C(=O)NCCNc2ncccn2)cc1`, 5.76%.
For `N#Cc1ccc(CN2CCN(C(=O)c3cc(C4CC4)[nH]n3)CC2)cc1`, the Percent Effect was -2.71%.
In the case of `O=C(NC1CCS(=O)(=O)C1)N1CCN(c2cnccn2)CC1` (centres undefined), the Percent Effect was -1.72%.
Still for that read-out and setting: with `CC(C)Cc1cc(NC(=O)c2ccc(=O)[nH]n2)n(C)n1` the figure was -2.97%.
As to `CCN1CCN(C2CCN(Cc3cc(C)on3)CC2)C1=O`, the Percent Effect was -3.97%.
On the same count and under the same terms, with `O=C(CN1CCC(C(=O)c2cc(F)ccc2F)CC1)NC1CCCC1` the figure was -0.27%; with `Cc1nn(C)c(Cl)c1C1CCCN1C(=O)c1ccc2nncn2c1` (centres undefined), -1.25%.

Another test deals with Shiga toxin 2 (Escherichia coli O157:H7) (UniProt P09385+P09386). Briefly: E. coli 0.157:H7 Shiga Toxin SOP - stx2 screening assay. Type of test: functional. Set-up: scale not given: direction of the effect not stated beside the values. The following applies: 30 µM.
On to `Cn1ccnc1CN1CCCC(Cc2ccccn2)C1` (centres undefined), for which the Percent Effect is -6.98%.
Turning to `Cc1cnn(CCNCc2csc(-c3cccs3)n2)c1`, the Percent Effect amounted to 19.3%.
Still for that read-out and setting: with `Cc1nc(C)c(C(=O)NCCNC(=O)Cc2cccc(F)c2)s1` the figure was 6.14%; with `CCCc1nc(CN2CCOC(CNc3cccnn3)C2)cs1` (centres undefined), 27.3%; with `COCCN1CC[C@H](O)[C@@H]1Cc1ccccc1`, -34.6%.
`Cc1n[nH]cc1CNc1ccc2c(c1)CN(C(=O)OC(C)(C)C)CC2`: the Percent Effect was -13.2%.
The same measure, in the same setting: with `CC(NC(=O)NCCCN(C)C)c1ccc2c(c1)CCC(=O)N2` (centres undefined) the figure was 7.67%; with `O=C(CN1CCCC1Cn1cncn1)NC(C1CC1)C1CC1` (centres undefined), -2.93%; with `CCS(=O)(=O)NC[C@]12COC[C@H]1CN(Cc1cccc(OC)c1)C2`, 1.39%.
Still for that read-out and setting: with `CN(C)S(=O)(=O)N1CCC(Oc2ccccn2)CC1` the figure was 10.6%.
`Cc1n[nH]c(C2CN(C(=O)c3cc(Cl)c[nH]3)CCO2)n1` (centres undefined): the Percent Effect was -2.92%.
The same measure, in the same setting: the figure for `CNS(=O)(=O)Cc1ccc(CNc2cncc(-n3cccn3)n2)cc1` is -15.6%.
On the same count and under the same terms, the figure for `Cc1cc(C(=O)NCc2ccnc(N3CCN(C)CC3)c2)c(C)s1` is -30.4%.
On to `CC(CN1CCOCC1)NC(=O)N(C)Cc1ccc(Cl)s1` (centres undefined), for which the Percent Effect was -12.6%.
Take `O=C(NCc1ccco1)[C@@]12CCO[C@@H]1CCN(CCN1CCCC1)C2`: the Percent Effect is -24.8%.
As to `CCN1CCN(S(=O)(=O)c2ncn(C)c2Cl)CC1`, the Percent Effect was -7.16%.
The same measure, in the same setting: with `CCCc1n[nH]c(C2CN(Cc3nnc(C4CC4)o3)CCO2)n1` (centres undefined) the figure was -20.6%.
As to `CN(C)C(=O)NC[C@H]1OC[C@@H]2CCN(Cc3ccoc3)C[C@@H]21`, the Percent Effect is -22.6%.
Consider `Cn1c(CN2CCCC2)nnc1C1CCCN(C(=O)C2CCOCC2)C1` (centres undefined), for which the Percent Effect is -6.15%.
`Cc1csc(N2CCN(CC(=O)Nc3nncs3)CC2C)n1` (centres undefined): the Percent Effect was 3.44%.
Turning to `O=C(CNCCn1cccn1)NCC1(c2ccccc2)CC1`, the Percent Effect is 13.4%.
As to `O=C(C[C@@H]1COC[C@H]2CN(Cc3ccncc3)C[C@@H]12)N1CCOCC1`, the Percent Effect is -32%.
Same read-out and setting: the figure for `CCOC(=O)CN1CCC(C(=O)c2cc(F)ccc2F)CC1` is -13.5%.
On the same count and under the same terms, the figure for `Cc1nc(C2CCCN2CCCS(=O)(=O)N(C)C)no1` (centres undefined) is -7.71%; for `Cc1cc(CN2CCC(CNC(=O)c3nccc4ccccc34)C2)[nH]n1` (centres undefined) it is -22.4%; for `CCc1ccc(CN2C[C@@H]3OCCN(c4ccnc(N(C)C)n4)[C@@H]3C2)o1` it is -25.6%.
Still for that read-out and setting: with `N#Cc1cccnc1NCCNC(=O)N1CCCC(C(F)(F)F)C1` (centres undefined) the figure was -17.9%; with `CSCC(=O)N1CCCN(c2ccccc2C)CC1`, -18.5%; with `Cc1ccc(-c2ncc(C(=O)NCCNC(=O)C(C)C)s2)c(C)c1`, 11.7%.
Turning to `CC(Cn1cccn1)NC(=O)Nc1nnc(C2CC2)s1` (centres undefined), the Percent Effect amounted to 7.79%.
On the same count and under the same terms, the figure for `OC(COCc1ccccc1F)CN1CCc2c(ncn2C2CC2)C1` (centres undefined) is -4.88%; for `NC(=O)C1(c2cnccn2)CCCN1Cc1cc2ccccc2o1` (centres undefined) it is 11.4%; for `O=C(c1ccsc1)N1CCOC2(CCN(Cc3cccnc3)CC2)C1` it is -9.41%.
Still for that read-out and setting: with `Cc1ccc(C)n1-c1ccc(C(=O)NCCNc2ncccn2)cc1` the figure was 7.86%.
